# Screening results as filed in PubChem.
# An excerpt weighted towards active compounds, which were near 2.9% of everything screened.
# MEKK2 mut-MEK5 – signal of MEK5 binding to mutant human MEKK2 PB1 domain. bead flow cytometry, Alexa488-MEK5 binding to MEKK2 mutant. percent response, % at 10 µM. 0.35% of 290,000 active; in the data active = percent response above about 24%, passing the limit was not always enough
# Beta2AR agonist – human beta-2 adrenergic receptor agonism by FAP | P07550 | Am2.2-beta2AR cells, FAP receptor internalization, flow cytometry | response, % (concentration not given with the values) | 0.43% of 340,000 active | AID 504454;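 active = response above a set limit, near 3 SD of response in nonfluorescent compounds, cut at about 42% in these data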
# GRK2 aptamer HTS – blocks RNA aptamer binding to human GRK2; P25098; bead flow cytometry, FAM-aptamer displacement from GRK2; inhibition of aptamer binding, % at 10 µM; 0.59% of 330,000 active; AID 488847;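 active = inhibition of aptamer binding above 40%, roughly 3 SD of noise, on plates passing a quality check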;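 also: median bead fluorescence of bound FAM aptamer so fluorescent compounds give negative values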
# Target sequence (P25098 whole entry, looked up): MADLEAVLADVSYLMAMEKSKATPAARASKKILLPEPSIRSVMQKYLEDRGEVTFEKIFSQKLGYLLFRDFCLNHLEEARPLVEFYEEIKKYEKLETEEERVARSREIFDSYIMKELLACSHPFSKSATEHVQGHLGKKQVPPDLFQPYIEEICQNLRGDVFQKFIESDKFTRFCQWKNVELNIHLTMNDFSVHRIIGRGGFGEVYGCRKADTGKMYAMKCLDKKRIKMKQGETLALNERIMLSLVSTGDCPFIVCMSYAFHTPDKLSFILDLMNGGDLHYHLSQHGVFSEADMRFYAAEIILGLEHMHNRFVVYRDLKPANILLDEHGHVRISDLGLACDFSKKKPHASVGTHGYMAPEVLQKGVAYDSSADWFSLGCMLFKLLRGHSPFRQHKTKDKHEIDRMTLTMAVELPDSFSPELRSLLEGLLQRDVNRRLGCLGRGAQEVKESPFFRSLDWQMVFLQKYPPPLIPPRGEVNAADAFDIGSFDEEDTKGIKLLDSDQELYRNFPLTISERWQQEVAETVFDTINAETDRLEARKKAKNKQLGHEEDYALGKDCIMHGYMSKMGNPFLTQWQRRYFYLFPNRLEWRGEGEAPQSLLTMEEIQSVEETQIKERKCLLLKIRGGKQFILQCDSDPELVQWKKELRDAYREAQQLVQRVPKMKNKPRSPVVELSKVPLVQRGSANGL
# MEKK3 PB1 HTS – raises or lowers MEK5 binding to the human MEKK3 PB1 domain | 1.4% of 290,000 active | bead-based flow cytometry, Alexa488-MEK5 binding to MEKK3; actives lie on both sides; 0 = blocked by unlabeled MEK5, 100 = vehicle | AID 1529 | Q99759 | binding response (% of control), % at 10 µM;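 active = binding response more than 3 SD above or below the average of its plate-row segment, actives on both sides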;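 also: Alexa488 bead fluorescence after subtracting the streptavidin-only scavenger bead signal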
# MEKK2wt PB1 HTS – raises or lowers MEK5 binding to wildtype human MEKK2 PB1 domain; AID 1531; Q9Y2U5; binding response (% of control), % at 10 µM; bead flow cytometry, Alexa488-MEK5 binding to MEKK2 WT; actives lie on both sides; 1.1% of 290,000 active; in the data active = binding response below about 67% or above about 130%
# MEKK2wt confirm – raises or lowers MEK5 binding to wildtype human MEKK2, retest. binding response (% of control), % at 10 µM. bead flow cytometry, Alexa488-MEK5 binding to MEKK2 WT; actives lie on both sides. shares compounds with MEKK3 PB1 HTS. 2.4% of 5,900 active; in the data active = binding response below about 16% or above about 210%; inactive = in between
# MEKK2mut confirm – signal of MEK5 binding to mutant human MEKK2, retest; 2% of 5,900 active; shares compounds with MEKK3 PB1 HTS; percent response, % at 10 µM; bead flow cytometry, Alexa488-MEK5 binding to MEKK2 mutant; in the data active = percent response mostly above about 71%, no sharp cut-off; inactive = mostly below about 38%;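 also: higher means compound restores mutant binding toward wildtype level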
# MEKK3 confirm – MEKK3-MEK5 PB1 inhibition, single concentration confirmation; shares compounds with MEKK3 PB1 HTS; bead flow cytometry, Alexa488-MEK5 binding to MEKK3; active compounds read low; binding response (% of control), % at 10 µM; 1.8% of 5,900 active; AID 1894;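 active = binding response below 72% of control, or above a set upper limit, though filed actives all read lower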;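 also: 100% = DMSO only wells and 0% = binding blocked by excess unlabeled MEK5; lower values mean stronger disruption of MEK5 binding to MEKK3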
# * hit, by the source's call; · = no result given; [ ] = remark or other dose.
SMILES,MEKK2 mut-MEK5,Beta2AR agonist,GRK2 aptamer HTS,MEKK3 PB1 HTS,MEKK2wt PB1 HTS,MEKK2wt confirm,MEKK2mut confirm,MEKK3 confirm
COc1ccccc1C1CCN(Cc2ccccc2)CC1,5,-4,0,97,103,·,·,·
Cc1ccc(CN2C(=O)CCC2C(=O)N2CCN(c3ccccc3)CC2)cc1 (configuration not stated),-46,2,1,4.0*[inhibitor],6.0*[inhibitor],108,10,106
Cc1cc(C(=O)COc2ccc3ccc(=O)oc3c2)c(C)n1Cc1cccs1,0,-1,23,142*,105,96,-4,98
COC(=O)C1=C(O)/C(=C\c2ccc(CNS(=O)(=O)c3ccc(Cl)cc3)o2)N=C1C,-1,7,4,91,94,·,·,·
Cc1cc(C(=O)N2CCCC(N3CCN(c4cccc(Cl)c4)CC3)C2)nn1C (configuration not stated),16,11,5,102,101,·,·,·
O=C(Nc1ccccc1C(=O)N1CCOCC1)C1CCCO1 (configuration not stated),-26,-7,2,1.0*[inhibitor],-1.0*[inhibitor],111,8,113
COc1ccc(OC)c(C(=O)NC(CC(N)=O)c2ccc(N3CCN(c4ccccc4)CC3)c([N+](=O)[O-])c2)c1 (configuration not stated),-6,-4,3,95,94,·,·,·
CCOC(=O)NN1C(=O)c2ccccc2NC1c1ccccc1 (configuration not stated),1,-6,1,149*,105,119,15,107
COc1ccc(Cl)cc1NC(=O)C[n+]1ccccc1,3,-4,2,105,108,·,·,·
COc1ccc(Nc2ncnc3c2c(C)c(C)n3CCCN(C)C)cc1,0,-4,0,96,102,·,·,·
C=CC[C@H](CC(=O)N[C@H](CO)Cc1ccccc1)C(=O)N[C@@H](COC(=O)[C@H](CC=C)CC(=O)OC(C)(C)C)Cc1c[nH]c2ccccc12,·,1,0,·,·,·,·,·
COc1ccccc1CNC(=O)CSc1ccc(C)cc1,2,-3,0,145*,112,103,2,102
O=C(NNC(=O)C1CC2CCC1C2)c1sc2ccccc2c1Cl (configuration not stated),0,-4,0,149*,108,105,3,102
COC(=O)c1c(NC(=O)/C=C/c2ccco2)sc2c1CCC2,2,2,4,134*,104,96,-4,100
CC1(C)Cc2c(C#N)c(N)sc(=S)c2CS1,-21,10,14,85,56*[inhibitor],79,-10,97
CN(CC(=O)Nc1ccc(Cl)c(C(F)(F)F)c1)C(=O)c1ccccc1SCC(=O)N1CCCC1,·,-5,·,·,·,·,·,·
COc1ccc(C(C(=O)NC2CCCCC2)N(C(=O)CCl)c2ccc(OC)cc2)cc1 (configuration not stated),0,32,1,98,96,·,·,·
CCc1c(C)nc(SCC(=O)Nc2ccc3c(c2)OCCO3)[nH]c1=O,-17,5,10,98,92,·,·,·
O=C(NCCN1CCCC1)c1ccc(Cn2c(=S)[nH]c3ccc(Br)cc3c2=O)cc1,-1,7,0,102,104,·,·,·
O=S(=O)(Nc1cccc2ccccc12)c1ccccc1,-12,-3,0,93,89,·,·,·
CCc1nc(N2CCCC2C(=O)O)c2oc3ccccc3c2n1 (configuration not stated),-19,5,4,57*[inhibitor],72,100,4,100
Cc1ccc(C(=O)C[n+]2cc(Br)cc(Br)c2)cc1[N+](=O)[O-],51*,1,6,104,101,111,2,98
CCOc1ccccc1NC(=O)C(OC(=O)c1ccccc1)c1ccccc1 (configuration not stated),1,-2,1,130*,106,95,-5,100
COc1ccc(-c2nc3ccccn3c2NCc2ccc3c(c2)OCO3)cc1,4,-4,0,106,113,·,·,·
Cc1ccc(C)c(Cn2nnc3c(=O)[nH]c(C4CCCN(C(=O)c5cccs5)C4)nc32)c1 (configuration not stated),-5,2,0,98,90,·,·,·
SMILES,MEKK2 mut-MEK5,Beta2AR agonist,GRK2 aptamer HTS,MEKK3 PB1 HTS,MEKK2wt PB1 HTS,MEKK2wt confirm,MEKK2mut confirm,MEKK3 confirm
CN(C)CCNC(=O)COc1ccc(C23CC4CC(CC(C4)C2)C3)cc1,14,21,0,98,151*,124,7,103
COc1cc(OC)cc(OCC(O)Cn2ccnc2C)c1 (configuration not stated),-21,-1,0,2.0*[inhibitor],2.0*[inhibitor],95,-6,102
Cc1ccc(C2=NN(S(C)(=O)=O)C(c3ccc4nccnc4c3)C2)cc1 (configuration not stated),6,7,3,94,3.0*[inhibitor],92,-11,89
CC(=O)NC(Cc1c[nH]c2ccccc12)C(=O)OCC(=O)N1CCN(S(=O)(=O)c2ccc(Cl)cc2)CC1 (configuration not stated),·,23,·,·,·,·,·,·
COC(=O)NCC(c1cccnc1)N1CCOCC1 (configuration not stated),0,-2,1,107,100,·,·,·
CCCn1nc(C(=O)OCC(=O)c2ccc3c(c2)NC(=O)CO3)c2ccccc2c1=O,7,2,0,132*,97,112,8,106
O=[N+]([O-])c1ccc2c(c1)nnn2-c1ccccc1,12,-16,2,113,108,·,·,·
CC(=O)c1ccc(N=Cc2c(O)n(-c3cc(Cl)ccc3N3CCOCC3)c(=O)c3ccccc23)cc1,-1,-5,0,103,96,·,·,·
Brc1ccc(N=C/C=C/C=C/Nc2ccc(Br)cc2)cc1,140*,-1,0,46*[inhibitor],38*,48,-30,64*
CCOc1cc(C2NN=C(c3ccccc3)S2)ccc1OCc1ccc(F)cc1 (configuration not stated),-16,2,1,0.0*[inhibitor],0.0*[inhibitor],97,-7,95
COc1cc(OC)c2c(-c3ccccc3)cc(=O)oc2c1C(CCN1CCOCC1)c1ccc(N(C)C)cc1 (configuration not stated),·,5,0,·,·,·,·,·
COc1ccc(CCNCc2cc(C)n(-c3ccc(OC)cc3)c2C)cc1,61*,29,0,97,184*,148,22,99
Cc1ccc(OCCOc2ccc(Cl)cc2Cl)c([N+](=O)[O-])n1,13,-5,2,105,165*,103,3,102
Nc1cc2nc[nH]c2cc1N,-23,0,·,31*[inhibitor],41*[inhibitor],76,-18,69*
Cc1ccc(C)n1-c1ccc(C(=O)NCc2ccncc2)cc1,-15,2,0,50*[inhibitor],65,103,0,103
